Bioassay records deposited in PubChem BioAssay by National Center for Advancing Translational Sciences (NCATS).
Lassa entry inh = Lassa virus entry inhibition | Lassa virus pseudotype entry inhibition, cell reporter | Potency, µM (doses to about 37.9 µM), inactives show top-dose activity change, negative = inhibition, usual class: inhibitors | 300,000 tested, 1.2% active | AID 540256; calls by dose curve; tested in HEK293 cells; also: potency is read from the fitted curve at half-maximal effect; nearly all actives have a fitted effect of over 50% in size
Marburg entry inh = blocks Marburg virus binding to or entry into cells | Marburg virus pseudotyped entry inhibition, cell reporter | Potency, µM (titrated, usually from 37.8 µM), for inactives: at the top dose activity change, negative = inhibition, usual class: inhibitors | 300,000 tested, 1.8% active | AID 540276; calls by dose curve; tested in HEK293 cells; also: potency is read from the fitted curve at half-maximal effect
FMDV inh = antivirals against foot and mouth disease virus. FMDV antiviral cell-based qHTS. Potency, µM (top dose mostly 57.9 µM), inactives show at the top dose activity change, negative = inhibition, usual class: inhibitors. 410,000 tested, 1.2% active; calls by dose curve; tested in HEK293T cells; also: read-out not given here; potency is read from the fitted curve at half-maximal effect; nearly all actives have a fitted effect of over 45% in size
HCV inhibitor = inhibitors of hepatitis C virus infection | Huh7.5.1 HCVcc-Cre infection, luciferase reporter, 44 h | Potency, µM (titrated, usually from 41.8 µM), inactives show at the highest dose activity change, negative = inhibition, hits mostly inhibitors | 340,000 tested, 3.4% active | AID 651820; also: potency is read from the fitted curve at half-maximal effect
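Whole-lifecycle infectious HCVcc-Cre system; cells 1,000/well, compound then virus (~0.5 moi) added 4 h after plating, 44 h culture. Luciferase read 15 sec following 15 min substrate incubation, room temp.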
HCMV inh = inhibitors of human cytomegalovirus. HFF cells, HCMV-luciferase reporter, 72 h; active compounds read low. activity change, negative = inhibition, % at 57.5 µM. 410,000 tested, 4.5% active; in the data active = activity change below about -60%; inconclusive = no clear call, values can overlap the other calls; inactive = above about -39%
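Cell-based, HFFs, 1000 cells/well, 16 h 37C; cpds in DMSO + HCMV-luc, MOI 1 PFU/cell; 72 h 37C; OneGlo luminescence after 5 min RT; norm. to buffer vs Salinomycin 10uM.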
Giardia FBPA inh = inhibitors of Giardia lamblia fructose-1,6-bisphosphate aldolase. A8B2U2. purified Giardia FBPA. Potency, µM (highest dose often 59.6 µM), inactives show at the top dose activity, negative = inhibition, actives largely listed as inhibitors. 290,000 tested, 0.71% active; also: potency is read from the fitted curve at half-maximal effect; nearly all actives have a fitted effect of over 55% in size
Target sequence (A8B2U2 whole entry, looked up): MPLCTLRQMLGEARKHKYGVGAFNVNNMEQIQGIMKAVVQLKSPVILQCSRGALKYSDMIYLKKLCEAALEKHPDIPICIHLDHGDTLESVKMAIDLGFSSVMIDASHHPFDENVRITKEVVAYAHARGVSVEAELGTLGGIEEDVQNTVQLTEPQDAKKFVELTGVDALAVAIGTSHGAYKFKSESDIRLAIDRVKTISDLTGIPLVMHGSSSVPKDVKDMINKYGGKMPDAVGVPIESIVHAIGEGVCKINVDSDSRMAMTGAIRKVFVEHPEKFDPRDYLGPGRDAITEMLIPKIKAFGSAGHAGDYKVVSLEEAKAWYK
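Giardia FBPA (40 nM reagent) was preincubated 10 min at RT with compound (up to 57.5 uM final), then substrate plus GAPDH/TPI/NAD/arsenate coupling system with diaphorase/resazurin was added; resorufin fluorescence (525/598 nm) was read after 20 min.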
* = called active by the depositor; [ ] = another dose, or the depositor's remark. Compounds with a hit are over-represented: about 8.3% of the library has one in this group of screens. Unless noted, calls follow the shape of the dose curve; as a rule, active = well fitted curve in the direction sought with a large enough effect; inconclusive = small, poorly fitted or top-dose-only effect, or another doubt; inactive = no such curve, though single readings can be large; an effect the other way counts as inactive or inconclusive. % is scaled to controls: 0 for no effect and ±100 for the full control effect.

CCCNC(=O)OC[C@H]1O[C@H](CCON=C(C)CCN2CCCCc3nc(C)c(C)cc32)C=C[C@H]1Oc1ccc(OC)cc1 was read as Marburg entry inh -26.3%[14.2 µM].
Cc1ccc(-n2c(SCc3nc(-c4ccc(Cl)cc4)no3)nnc2-c2ccncc2)cc1 was read as Lassa entry inh -17.8%[46.1 µM], Marburg entry inh inconclusive, FMDV inh inconclusive and HCMV inh -22.8.
For Cc1cc([N+](=O)[O-])ccc1-c1ccc(/C=N/NC(=O)c2ccc(Br)o2)o1 the results were FMDV inh inconclusive, HCV inhibitor inconclusive and HCMV inh -89.5*.
`CO[C@H]1[C@H](NC(=O)c2ccco2)c2ccccc2C12CCN(Cc1ccc3cccc(F)c3n1)CC2` gave FMDV inh -18.9%.
For COc1cc(/C=C/C(=O)c2ccc(F)cc2)cc(OC)c1OC the results were Lassa entry inh inconclusive, Marburg entry inh inconclusive, FMDV inh 25.1µM*, HCV inhibitor inconclusive, HCMV inh -112.1* and Giardia FBPA inh -10.0%.
COc1ccc(N(CC(=O)N/N=C/c2ccc(-c3ccc([N+](=O)[O-])cc3)o2)S(=O)(=O)c2ccc(C)cc2)cc1Cl was read as Lassa entry inh -0.6%, Marburg entry inh 3.7%, FMDV inh -8.1%, HCV inhibitor 2.9%, HCMV inh -33.1 and Giardia FBPA inh 5.3%.
Screening CS(=O)(=O)c1cnc(-c2cccnc2)nc1N returned Lassa entry inh -8.2%, Marburg entry inh 0.9%[46.1 µM], FMDV inh 4.8%, HCV inhibitor 14.6%, HCMV inh -91.1* and Giardia FBPA inh 7.9%.
For CCOC(=O)C1=C(N)OC2=C(C(=O)CCC2)C1c1cccs1 (centres undefined) the results were Lassa entry inh 24.6%, Marburg entry inh 0.5%, HCV inhibitor 19.1%, HCMV inh -22.9 and Giardia FBPA inh 12.6µM*.
Cc1ccc(CN2C[C@H](Sc3ccccn3)C[C@H]2C(=O)Nc2ccc3sc(C)nc3c2)cc1 was read as FMDV inh 4.5%.
`COc1ccc(C(C(=O)NC2CCCC2)N(C(=O)c2snc(-c3ccc(F)cc3)c2N)c2cccc(F)c2)cc1` (centres undefined) gave Lassa entry inh -11.4%, Marburg entry inh -1.4%, FMDV inh 11.5%, HCV inhibitor 10µM*, HCMV inh -39.4 and Giardia FBPA inh 2.9%.
Screening CCOC(=O)Cc1nnc(Nc2cc(C)ccc2C)c2ccccc12 returned Lassa entry inh -1.2%[46.1 µM], Marburg entry inh 1.2%[46.1 µM], FMDV inh -8.8%, HCV inhibitor -3.0%, HCMV inh -60.3* and Giardia FBPA inh 2.6%.
For COc1ccc(/C=N/OCC(=O)NC(c2ccccc2)c2ccccc2)cc1OC the results were Lassa entry inh inconclusive, Marburg entry inh inconclusive, FMDV inh 7.08µM*, HCV inhibitor 3.98µM*, HCMV inh -65.5* and Giardia FBPA inh -4.4%.
For CN(C)CCNC(=O)C(=O)NCC1OCCN1S(=O)(=O)c1cc(F)ccc1F (centres undefined) the results were Lassa entry inh -0.5%, Marburg entry inh 11.8%, FMDV inh -13.5%, HCV inhibitor 19.4% and HCMV inh -61.0*.
Screening Cc1cc(C(=O)N/N=C/c2cccnc2)c(C)o1 returned Lassa entry inh 5.2%, Marburg entry inh 13.2%, FMDV inh -1.4%, HCV inhibitor 7.4%, HCMV inh -98.9* and Giardia FBPA inh 3.0%.
Screening O=C(NCc1cccc(Cl)c1)C1CCCN(c2nn3cc(-c4ccc(F)cc4)nc3s2)C1 (centres undefined) returned Lassa entry inh -5.7%[46.1 µM], FMDV inh 11.2µM* and HCMV inh active.
`CCN1C(=O)/C(=C/c2ccc(C)s2)NC1=S` gave Lassa entry inh 5.5%, Marburg entry inh 18.8%[46.1 µM], FMDV inh 7.0%, HCV inhibitor 6.3%, HCMV inh -23.2 and Giardia FBPA inh -14.8%.
COCCn1c(=O)c(-c2ccc(Cl)cc2)nc2cnc(Nc3ccccc3)nc21 was read as FMDV inh -16.6% and Giardia FBPA inh 7.3%.
For COc1ccc(C(=O)CC(=O)c2ccccc2)cc1 the results were Lassa entry inh inconclusive, Marburg entry inh -24.7%[46.1 µM], FMDV inh 38.8%, HCV inhibitor -9.6% and HCMV inh 37.8.
For COC(=O)N1C(C)=Cc2ccccc2C1C/C(C)=C/C(C)=O (centres undefined) the results were Marburg entry inh inconclusive and Giardia FBPA inh -1.2%.
`COc1cc([C@@H]2c3cc4c(cc3[C@@H](O)[C@H]3COC(=O)[C@H]23)OCO4)cc(OC)c1O[Si](C)(C)C(C)(C)C` gave FMDV inh 0.0%, HCV inhibitor -29.0%, HCMV inh inconclusive and Giardia FBPA inh -6.3%.
Screening CC(=O)c1c(C)[nH]c(C(=O)OCC(=O)Nc2cc(C(F)(F)F)ccc2N2CCOCC2)c1C returned Lassa entry inh 22.4µM*, Marburg entry inh inconclusive, FMDV inh -5.7%, HCV inhibitor -20.6%, HCMV inh -14.8 and Giardia FBPA inh 2.9%.
`CC(=O)Oc1cc(OC(C)=O)c2c(=O)cc(-c3ccc(OC(C)=O)c(OC(C)=O)c3)oc2c1` gave Giardia FBPA inh 3.0%.
For c1ccc2c(CNC3CCCCCC3)c[nH]c2c1 the results were Lassa entry inh -2.0%, Marburg entry inh 13µM*, FMDV inh inconclusive, HCV inhibitor 8.3%, HCMV inh 10.5 and Giardia FBPA inh -0.2%.
CC1CC2C3CC(F)C4=CC(=O)C=C[C@@]4(C)[C@@]3(F)C(O)C[C@]2(C)[C@]1(O)C(=O)COC(=O)C(C)(C)C (some centres undefined) was read as FMDV inh -1.6% and Giardia FBPA inh 1.3%.
CCC(C)C(NC(=O)OC(C)(C)C)C(=O)NC1COC2CC(n3cc(C)c(=O)[nH]c3=O)OC12 (centres undefined) was read as Giardia FBPA inh 6.5%.
For CC(C)[C@H](NC(=O)N1c2ccccc2NC(=O)[C@@H]1C(C)C)C(=O)N1CCC(C(=O)O)CC1 the results were FMDV inh 4.6%, HCV inhibitor 31.6µM*, HCMV inh 39.5 and Giardia FBPA inh 5.2%.
For Cc1nc2ccccn2c1C(=O)N/N=C/c1cc(C)n(-c2ccc(Br)cc2)c1C the results were Lassa entry inh -16.6%, Marburg entry inh inconclusive, FMDV inh inconclusive, HCV inhibitor 3.98µM*, HCMV inh inconclusive and Giardia FBPA inh -5.3%.
Screening O=C(c1ccncc1)N1CCC[C@@]2(CCN(c3ccncc3)C2)C1 returned FMDV inh 5.4% and Giardia FBPA inh -0.3%.
